# HPGD inh: qHTS Assay for Inhibitors of HPGD (15-Hydroxyprostaglandin Dehydrogenase); 15-hydroxyprostaglandin dehydrogenase [NAD(+)] (Homo sapiens), P15428; Potency, µM, for the others: top-dose activity change, negative = inhibition, usual class: inhibitors; purified HPGD, NADH fluorescence kinetic, PGE2 substrate; 150,000 compounds, 4.3% hits; AID 894, 2007; active = well fitted inhibition curve with a large enough effect, not every such curve was filed as active; inconclusive = small, poorly fitted or top-dose-only effect, or another doubt; inactive = no such curve, though single readings can be large or run the other way; also: potency is read from the fitted curve at half-maximal effect
# Target sequence (P15428 whole entry, looked up): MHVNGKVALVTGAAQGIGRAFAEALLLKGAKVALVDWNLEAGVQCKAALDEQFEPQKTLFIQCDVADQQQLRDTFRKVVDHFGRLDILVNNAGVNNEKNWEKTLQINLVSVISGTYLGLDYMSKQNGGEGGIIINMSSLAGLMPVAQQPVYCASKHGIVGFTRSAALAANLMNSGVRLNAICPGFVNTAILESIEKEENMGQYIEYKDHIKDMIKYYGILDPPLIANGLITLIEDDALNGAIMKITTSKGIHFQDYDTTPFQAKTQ
#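 NADH formation kinetics: reaction with 30 uM PGE2 and 1 mM NAD+ (final), 20 nM enzyme, Tris-HCl pH 8 with Tween 20, after 15 min compound preincubation at room temperature. Fluorescence change, last versus first of five reads.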
# IMPase cell inh: qHTS Assay for Identifying the Cell-Membrane Permeable IMPase Inhibitors. Inositol monophosphatase 1 (Rattus norvegicus), P97697. CHO-M1 cells, IP1 accumulation, HTRF TR-FRET ratio. inhibition (IP1 accumulation), % at 46.1 µM. 120,000 tested, under 10 active. AID 901, 2007; active = well fitted curve in the direction sought with a large enough effect in the signal ratio, not every such curve was filed as active; inconclusive = small, poorly fitted or top-dose-only effect, or a change in a side signal; inactive = no such curve, though single readings can be large or run the other way; the % refers to the signal ratio;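 also: cells stimulated with carbachol in lithium chloride buffer; plate controls were DMSO basal wells for no effect and reference inhibitor wells for full effect; higher means more IMPase inhibition seen as more IP1 and lower FRET ratio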
#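 Carbachol-driven Gq signalling in CHO-M1 cells (2000/well) generates IP1. Compounds that block IMPase raise IP1 and so reduce the FRET signal from Eu-anti-IP1 and d2-IP1 after a 10 min room-temperature lysis.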
# 12-hLO inh: qHTS Assay for Inhibitors of 12-hLO (12-human lipoxygenase); 150,000 compounds, 0.12% hits; Potency, µM (series often up to 57.1 µM), without a hit: at the highest dose activity change, negative = inhibition, usual class: inhibitors; purified 12-hLO, xylenol orange hydroperoxide absorbance; also: potency is read from the fitted curve at half-maximal effect; nearly all actives have a fitted effect of over 55% in size
#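 Purified human 12hLO (150 nM final) was preincubated with compounds for 15 min at room temperature in 25 mM Hepes pH 7.0, 0.01% Triton X-100, then reacted with 40 uM arachidonic acid for 30 min. Hydroperoxide was detected with ferrous iron/xylenol orange.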
# ALDH1A1 inh: qHTS Assay for Inhibitors of Aldehyde Dehydrogenase 1 (ALDH1A1); Aldehyde dehydrogenase 1A1 (Homo sapiens), P00352; Purified ALDH1A1, NADH fluorescence, propionaldehyde substrate; Potency, µM (highest dose often 75.3 µM), for inactives: at the top dose activity, negative = inhibition, usual class: inhibitors; 220,000 compounds, 7.3% hits; AID 1030, 2008; active = well fitted inhibition curve with a large enough effect, not every such curve was filed as active; inconclusive = small, poorly fitted or top-dose-only effect, or another doubt; inactive = no such curve, though single readings can be large or run the other way;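 also: potency is read from the fitted curve at half-maximal effect; plate controls were no enzyme wells and a reference inhibitor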
# NPSR antagonist: qHTS Assay for Antagonists of the Neuropeptide S Receptor: cAMP Signal Transduction; Q6W5P4; CHO-NPSR cells, cAMP TR-FRET, antagonist mode; Potency, µM (doses to about 38.3 µM), for inactives: at the highest dose activity change, negative = inhibition, usual class: inhibitors; 220,000 compounds, 1% hits; AID 1461, 2008; also: potency is read from the fitted curve at half-maximal effect; nearly all actives have a fitted effect of over 50% in size
# Target sequence (Q6W5P4 whole entry, looked up): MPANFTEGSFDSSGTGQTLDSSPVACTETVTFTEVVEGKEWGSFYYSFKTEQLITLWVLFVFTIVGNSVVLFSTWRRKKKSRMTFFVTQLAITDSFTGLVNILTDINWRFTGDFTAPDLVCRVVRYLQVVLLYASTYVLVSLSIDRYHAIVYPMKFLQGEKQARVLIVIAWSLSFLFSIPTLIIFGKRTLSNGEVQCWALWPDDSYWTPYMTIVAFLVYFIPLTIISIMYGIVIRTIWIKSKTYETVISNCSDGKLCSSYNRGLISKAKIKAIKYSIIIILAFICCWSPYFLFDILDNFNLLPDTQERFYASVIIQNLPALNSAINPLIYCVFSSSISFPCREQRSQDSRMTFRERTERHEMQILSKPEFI
# IMPase Li cell: qHTS Assay for Identifying the Cell-Membrane Permeable IMPase Inhibitors: Potentiation with Lithium | CHO-M1 cells, IP1 TR-FRET (IP-One), carbachol + lithium | Potency, µM (titrated, usually from 59.4 µM), for inactives: at the highest dose activity, negative = IMPase inhibition, most hits filed as inhibitors | 210,000 compounds, 0.35% hits | AID 1457, 2008;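 also: IP1 builds up when IMPase is blocked and the TR-FRET signal falls; potency is read from the fitted curve at half-maximal effect; plate controls were basal vehicle for no effect and high inhibitor control for full effect; nearly all actives have a fitted effect of over 50% in size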
#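 CHO cells stably expressing M1 receptor (2000/well) were cultured 16–30 h, then exposed to compounds with a small lithium addition for 30 min at 37C. IP1 was measured by TR-FRET competition; AC50 from Hill fits.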
# Numbers without * were called inactive; ? = inconclusive; . = no result given; [ ] = remark or other dose. Hits are enriched below; roughly 8.9% of the tested compounds scored in any of these assays. Unless noted, calls follow the shape of the dose curve; as a rule, active = well fitted curve in the direction sought with a large enough effect; inconclusive = small, poorly fitted or top-dose-only effect, or another doubt; inactive = no such curve, though single readings can be large; an effect the other way counts as inactive or inconclusive. Unless noted, % is scaled to controls: 0 for no effect and ±100 for the full control effect.
SMILES,HPGD inh,IMPase cell inh,12-hLO inh,ALDH1A1 inh,NPSR antagonist,IMPase Li cell
Cc1ccc2sc(NNC(=O)c3cc(=O)c4ccccc4o3)nc2c1C,.,.,.,13µM*,-23%,19%
Cc1nn(-c2ccccc2)c2c1C1(C(=O)N(C(C)C)c3ccccc31)C(C#N)=C(N)O2 (centres undefined),-6%,6,-5%,1.1µM*,?,38%[38.3 µM]
Cc1ccc(NC(=O)/C=C/c2ccc(C)o2)c(C)c1,.,2,.,.,.,.
O=C(CN1CCOCC1)NC1C2CC3CC(C2)CC1C3 (centres undefined),-11%,1,-2%,?,1%[46.1 µM],11%[38.3 µM]
COC(=O)c1ccc(O)c(Sc2cc(C(=O)OC)ccc2O)c1,4µM*,0,?,13µM*,-8%[46.1 µM],19%
O=C(Nc1ccc(S(=O)(=O)N2CCc3ccccc32)cc1)c1ccc2c(c1)OCO2,-8%,-1,-3%,18µM*,-16%[46.1 µM],12%
COc1ccc(O)c(-c2[nH]ncc2C(=O)c2ccccc2C)c1,-11%,5,-19%,13µM*,-15%[46.1 µM],16%[38.3 µM]
CC(=O)c1cc(NC(=O)c2ccc(C)cc2)c(=O)oc1C,.,.,.,22µM*,-25%,7%
C/C=C/COc1nc2c(c(=O)n(C)c(=O)n2C)n1C,-10%,8,2%,3%,5%[46.1 µM],2%
COC(=O)c1ccccc1Nc1cc(C)nc2nc(C)nn12,1µM*,.,-5%,22%,10%,8%
COc1cccc(CN(C(=O)Cn2nnc(-c3ccccc3F)n2)C(C(=O)NC(C)(C)C)c2ccncc2)c1 (centres undefined),.,.,.,24µM*,11%,7%
CCN1C(=O)c2cccc3c(NC(=O)c4ccc(OC)c(OC)c4)ccc1c23,-6%,?,-2%,4.5µM*,-21%[46.1 µM],52%[38.3 µM]
C/C(=N\NS(=O)(=O)c1ccccc1)c1ccc2c(c1)OCO2,.,.,.,?,14%,10%
O=C(Nc1cccc(F)c1)C1CCN(c2nnnn2-c2ccccc2)CC1,-10%,7,-5%,22µM*,-21%[46.1 µM],0%[38.3 µM]
CC1(C)CC(=O)C(Sc2ccccc2)=C(O)C1,.,.,.,20µM*,-19%,.
Cc1nc2ccccc2c(=O)n1NC(=O)c1ccccc1Cl,-5%,-1,-6%,5%,-5%[46.1 µM],5%[38.3 µM]
Cc1ccccc1/C(N)=N/OC(=O)N1c2ccccc2Sc2ccccc21,18µM*,0,?,0%,?,2%[38.3 µM]
CCCc1[nH]nc2c1C(c1cccc(OC)c1)C(C#N)=C(N)O2 (centres undefined),-1%,2,-7%,20µM*,-12%[46.1 µM],5%[38.3 µM]
COc1cc(NC(=O)C(C)Oc2ccccc2)c(C(=O)O)cc1OC (centres undefined),-8%,7,-2%,5%,-18%[46.1 µM],-12%[38.3 µM]
Cc1ccc(CNC(=O)CCc2nc3ccccc3c(=O)[nH]2)cc1,-4%,?,0%,8%,-3%[46.1 µM],-5%[38.3 µM]
Cn1c2ccccc2c2n[nH]c(=O)nc21,.,.,.,-2%,2%,-16%
O=C1C2C3C=CC([C@@H]2C(=O)N1C1CC1)[C@H]1C(=O)N(C2CC2)C(=O)C31 (some centres undefined),-6%,-5,0%,?,-3%[46.1 µM],-13%[38.3 µM]
COc1cccc(C2CC(c3c(-c4ccccc4)c4cc(Cl)ccc4[nH]c3=O)=NN2S(C)(=O)=O)c1OC (centres undefined),-22%,-1,-12%,5µM*,-19%[46.1 µM],35%[38.3 µM]
Cn1cnnc1Sc1ccc(/C=C(\CC(=O)O)c2nc3ccccc3s2)cc1[N+](=O)[O-],.,.,.,20µM*,0%,.
O=C(Nc1cccc(-c2cn3ccccc3n2)c1)c1ccccc1,.,.,.,-10%,-5%,7%
SMILES,HPGD inh,IMPase cell inh,12-hLO inh,ALDH1A1 inh,NPSR antagonist,IMPase Li cell
Cn1cnnc1SCC(=O)N1N=C2/C(=C/c3ccco3)CCCC2C1c1ccco1 (centres undefined),?,-1,-26%,16µM*,-17%[46.1 µM],23%[38.3 µM]
CCCc1noc2c1C(c1cc(Br)ccc1F)C(C#N)=C(N)N2 (centres undefined),.,.,.,11µM*,-21%,2%
COc1ccc2cc(/C=N/NC(=O)c3ccc(CN(c4ccc(C)c(C)c4)S(C)(=O)=O)cc3)c(Cl)nc2c1,?,-8,1%,?,4%,6%
CCc1nccn1C(=O)c1cnn2c(C(F)F)cc(-c3ccc(C)cc3)nc12,.,-4,2%,?,-6%[46.1 µM],.
COc1ccc(N(C(=O)/C=C/c2ccc(OC)c(OC)c2)C2=CC3CCC(C2)N3C)cc1 (centres undefined),.,.,.,2%,1%,21%
CN1CCN(c2nnc(-c3cccs3)c3ccccc23)CC1,.,.,.,?,-4%,9%
O=C(c1cccc(Cl)c1)N1CCCC(C(=O)N2CCCCCC2)C1 (centres undefined),-15%,3,-3%,?,-6%[46.1 µM],17%[38.3 µM]
Nc1c(-c2ccccc2)n[nH]c1-c1ccccc1,?,16,0%,?,3%[46.1 µM],21%[38.3 µM]
Cc1ccc(CSC2=Nc3ccccc3C3=NC(=O)CN23)cc1,.,.,.,?,-12%,7%
COC(=O)c1cnc(Oc2ccc(NC(=O)NC(=O)c3c(F)cccc3Cl)cc2)cc1C(F)(F)F,.,.,.,?,21%,.
O=C(Nc1ccc(F)cc1)Nc1ccccc1F,.,.,.,14%,5%,5%
COC(=O)N1C2(C=CC1(C)C(=O)NCc1ccc(N(C)C)cc1)CCCCC2 (centres undefined),-2%,.,5%,25µM*,.,2%
Cc1ccc(-c2nn(C)c(=O)c3ccccc23)cc1CO,32µM*,14,4%,11%,-5%[46.1 µM],5%
CC/C(O)=C1\C(=O)CCCC1=NCCc1c(C)[nH]c2ccc(C)cc12,.,.,.,.,-29%,.
CC1CCN(C(=O)CSc2nnc(CN3CCOCC3)n2-c2ccccc2)CC1,-12%,14,-8%,1.3µM*,-3%[46.1 µM],13%[38.3 µM]

# Assay outcomes: PubChem, National Center for Advancing Translational Sciences (NCATS)
